What all share (experiment): NCI-60 one-dose screen, 48 h (100 = growth as untreated, 0 = no growth, -100 = all killed)
One test has as its system K-562 leukemia. Particulars: 10 µM unless noted.
In another test the test system is MALME-3M melanoma. Particulars: 10 µM unless noted.
The next test has as its system MDA-MB-231 breast. Particulars: 10 µM unless noted.
The next test concerns RXF 393 renal. Particulars: 10 µM unless noted.
In another test the test system is SF-268 CNS. Particulars: 10 µM unless noted.
Another test concerns SF-295 CNS. Particulars: 10 µM unless noted.
The subject of a further test is SF-539 CNS. Particulars: 10 µM unless noted.
The subject of another test is UACC-257 melanoma. Particulars: 10 µM unless noted.
Another test concerns HCT-15 colon. Particulars: 10 µM unless noted.
In a further test the test system is HT29 colon. Particulars: 10 µM unless noted.
Another test concerns SNB-75 CNS. Particulars: 10 µM unless noted.
A further test relates to SNB-19 CNS. Particulars: 10 µM unless noted.
The test system of another test is U251 CNS. Particulars: 10 µM unless noted.
Another test concerns PC-3 prostate. Particulars: 10 µM unless noted.
A further test has as its system SK-MEL-5 melanoma. Particulars: 10 µM unless noted.
Another test concerns UACC-62 melanoma. Particulars: 10 µM unless noted.
Another test deals with LOX IMVI melanoma. Particulars: 10 µM unless noted.
The next test concerns SK-MEL-28 melanoma. Particulars: 10 µM.
A further test concerns SK-MEL-2 melanoma. Particulars: 10 µM unless noted.
A further test relates to M14 melanoma. Particulars: 10 µM unless noted.

This is part of a sample that, as a whole, favours compounds with a hit. Of some 83,000 tested, about 20% had one in any assay.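 Negative percent growth values reflect cell death: -40 means 40% of the cells present at the start died, and -100 means all died.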 Unmarked numbers belong to inactive results. Calls of active or inactive are those of the source. How the source made its calls: active means growth percent below 10; inactive means the rest.

As to `COc1ccccc1C1=C(Br)C(=O)c2nc(C)ccc2C1=O`, the growth is 65% with K-562 leukemia; 62.4% in the test on MALME-3M melanoma; 96.6% in the test with MDA-MB-231 breast; 102% in the test with RXF 393 renal; 97.5% with SF-268 CNS; 98.6% in the test on SF-295 CNS. The growth in the test with SF-539 CNS is 105%; in the test on UACC-257 melanoma, 99.6%; in the test on HCT-15 colon, 96.7%; with HT29 colon, 101%; with SNB-75 CNS, 94.4%; in the test with SNB-19 CNS, 101%. Besides, the growth in the test with U251 CNS was 102%; in the test with PC-3 prostate it was 101%; in the test with SK-MEL-5 melanoma, 100%; in the test with UACC-62 melanoma, 88.9%; in the test with LOX IMVI melanoma it was 97.1%; in the test with SK-MEL-28 melanoma it was 104%. Besides, in the test with SK-MEL-2 melanoma, the growth is 97.2%.
Turning to `O=C(Nc1ccc(N2CCNCC2)cc1)c1[nH]ncc1Nc1cc(Oc2ccccc2)ncn1`, the growth with K-562 leukemia is 8.34% (active); in the test with MALME-3M melanoma it was 58.4%; in the test with MDA-MB-231 breast it was -20.9% (active); with RXF 393 renal, -89.2% (active); in the test on SF-268 CNS, 35%; with SF-295 CNS it was -70.2% (active). The growth in the test on SF-539 CNS was -46.2% (active); in the test on UACC-257 melanoma, 29.7%; in the test on HCT-15 colon, -35.9% (active); in the test on HT29 colon, -59.7% (active); in the test with SNB-75 CNS it was 49.1%; in the test with SNB-19 CNS it was 45.9%. Besides, the growth in the test on U251 CNS is 24.4%; in the test on PC-3 prostate, -60.3% (active); with SK-MEL-5 melanoma it was 22.8%; in the test with UACC-62 melanoma it was -5.09% (active); in the test with LOX IMVI melanoma it was -81% (active); with SK-MEL-28 melanoma, 46.9%.
As for `CC1=NCC2NC(=O)NC(C)=C12` (configuration not stated), the growth with K-562 leukemia was 110%; in the test with MALME-3M melanoma it was 96%; in the test with MDA-MB-231 breast, 95%; in the test with RXF 393 renal, 101%; in the test with SF-268 CNS it was 96.1%; in the test with SF-295 CNS, 103%. The growth in the test with SF-539 CNS was 95.8%; in the test on UACC-257 melanoma it was 105%; in the test with M14 melanoma it was 98.5%; with HCT-15 colon it was 103%; in the test with HT29 colon, 108%; in the test on SNB-19 CNS, 98.9%. In addition, the growth with U251 CNS was 103%; with PC-3 prostate it was 93.9%; in the test with UACC-62 melanoma, 95.2%; with LOX IMVI melanoma, 101%; in the test with SK-MEL-28 melanoma, 114%; in the test with SK-MEL-2 melanoma, 101%.
In the case of `O=C(Nc1ccc(Cl)cc1F)c1cc(Br)ccc1O`, the growth with K-562 leukemia is 8.83% (active); in the test with MALME-3M melanoma it was -16.9% (active); with MDA-MB-231 breast it was -26.1% (active); in the test on RXF 393 renal, 7.94% (active); in the test on SF-268 CNS it was 13.6%; with SF-295 CNS it was -48.3% (active). For the same compound, the growth in the test with SF-539 CNS was 7.34% (active); in the test with UACC-257 melanoma, -15.8% (active); in the test with HCT-15 colon, 4.84% (active); with HT29 colon, 42.4%; in the test on SNB-75 CNS, -13.6% (active); in the test on SNB-19 CNS it was 20.4%. Further, the growth in the test with U251 CNS was 1.1% (active); with PC-3 prostate, -0.306% (active); in the test with SK-MEL-5 melanoma it was -87.2% (active); in the test with UACC-62 melanoma, -21.8% (active); in the test on LOX IMVI melanoma, 16.1%; in the test on SK-MEL-28 melanoma, 13.2%. The growth with SK-MEL-2 melanoma is -16.3% (active).
`CC[C@H](C)[C@@H](C(=O)OC)n1cc(CNC(=O)[C@@H](Cc2ccccc2)NC(=O)OCc2ccccc2)nn1`: the growth is 95.9% with K-562 leukemia; 100% in the test on MALME-3M melanoma; 101% in the test on MDA-MB-231 breast; 104% with RXF 393 renal; 93.8% with SF-268 CNS; 99.4% in the test on SF-295 CNS. Also, the growth was 104% in the test with SF-539 CNS; 95.8% with UACC-257 melanoma; 109% in the test with M14 melanoma; 97.5% in the test on HCT-15 colon; 101% with SNB-75 CNS; 93.2% in the test with SNB-19 CNS. For the same compound, the growth with U251 CNS was 91.5%; in the test on PC-3 prostate, 100%; in the test with SK-MEL-5 melanoma, 103%; in the test with UACC-62 melanoma it was 94.6%; in the test with LOX IMVI melanoma, 99.5%; in the test on SK-MEL-28 melanoma, 110%. Further, in the test on SK-MEL-2 melanoma, the growth is 105%.
As to `CN1C(=O)N(C)C2C1NN=c1s/c(=C\c3ccc(Cl)cc3Cl)c(=O)n12` (configuration not stated), the growth in the test on K-562 leukemia was 7.76% (active); with MALME-3M melanoma it was 62.4%; in the test on MDA-MB-231 breast it was 30.4%; in the test on RXF 393 renal it was 16.2%; in the test with SF-268 CNS it was 31.6%; in the test with SF-295 CNS, 17.4%. The growth is 1.09% (active) with SF-539 CNS; 75.8% in the test on UACC-257 melanoma; 7.37% (active) with M14 melanoma; 15.8% in the test on HCT-15 colon; 15% in the test with HT29 colon; 26.5% with SNB-19 CNS. Also, the growth was 27.5% with U251 CNS; 20% in the test with PC-3 prostate; 30% with UACC-62 melanoma; 19.7% with LOX IMVI melanoma; 58.7% with SK-MEL-28 melanoma; 57% in the test on SK-MEL-2 melanoma.
Consider `O=c1oc2ccc(F)cc2c(=O)n1-c1ccc(Cl)cc1F`, for which the growth in the test on K-562 leukemia was 7.39% (active); in the test on MALME-3M melanoma it was -19.6% (active); in the test on MDA-MB-231 breast it was -17.2% (active); in the test on RXF 393 renal it was -2.79% (active); with SF-268 CNS, 12.7%; in the test on SF-295 CNS, -28.5% (active). Also, the growth is 4.31% (active) with SF-539 CNS; -17.4% (active) in the test with UACC-257 melanoma; 5.11% (active) in the test with M14 melanoma; 7.49% (active) in the test with HCT-15 colon; 26.7% in the test on HT29 colon; 16.1% in the test on SNB-19 CNS. Moreover, the growth with U251 CNS was 2.3% (active); in the test with PC-3 prostate, 0.0571% (active); with UACC-62 melanoma, -8.7% (active); in the test on LOX IMVI melanoma, 16.9%; with SK-MEL-28 melanoma, 14.7%; with SK-MEL-2 melanoma, -28.7% (active).
Consider `CCN1C(=O)N(c2ccccc2)C2Nn3c(s/c(=C4\C(=O)N(C(C)C)c5ccccc54)c3=O)=NC21` (configuration not stated), for which the growth in the test on K-562 leukemia was 100%; in the test on MALME-3M melanoma, 98.7%; in the test on MDA-MB-231 breast, 99.4%; in the test on RXF 393 renal, 112%; with SF-268 CNS it was 98.7%; in the test on SF-295 CNS it was 98.4%. Also, the growth in the test with SF-539 CNS is 100%; in the test on UACC-257 melanoma it was 104%; in the test with M14 melanoma it was 109%; in the test with HCT-15 colon it was 108%; in the test with HT29 colon it was 105%; with SNB-19 CNS, 96%. Also, the growth in the test on U251 CNS was 104%; with PC-3 prostate it was 106%; in the test with UACC-62 melanoma, 97.5%; in the test on LOX IMVI melanoma, 100%; in the test on SK-MEL-28 melanoma, 118%; with SK-MEL-2 melanoma it was 102%.

For the origin of these results see PubChem BioAssay (NCI).
